Assay [1] in a line: qHTS to identify inhibitors of the type 1 interferon - major histocompatibility complex class I in skeletal muscle: primary screen against the NCATS Mechanism Interrogation Plate v5.0 (MIPE) Libary (AID 1347411).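 Further: plate controls were vehicle for no effect and reference inhibitor for full effect; nearly all actives have a fitted effect of over 65% in size.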 Summed up: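 Luminescence from HiBiT-tagged endogenous HLA-B*08:01 served as the MHC class I read-out. CRISPR-engineered C25cl48 human myoblasts received 4.0 ng/ml IFN-beta plus compound for 24 hrs, with an 11-point, 1:3 series topping at 46 uM final.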
(In qHTS, concentration-response curves come from the screen itself.)

In assay [2] the target is Glutathione peroxidase 1 (Homo sapiens) (UniProt P07203). The experiment in a line: Primary qHTS Assay for Inhibitors of Recombinant Selenoprotein Glutathione Peroxidase 1 (GPX1) (AID 1845191). Further: nearly all actives have a fitted effect of over 65% in size. Summed up: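 GR-coupled assay: compounds preincubated 30 min at room temperature with GPX1, then reaction started with CHP; final 10 nM GPX1, 1 mM GSH, 0.5 mM CHP, 0.5 mM NADPH, 100 nM GR, 0.01% BSA, pH 7.5 Tris buffer. NADPH fluorescence (340/450 nm) read at 0 and 15 min.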
Sequence of Glutathione peroxidase 1 (Homo sapiens) (P07203 whole entry, looked up): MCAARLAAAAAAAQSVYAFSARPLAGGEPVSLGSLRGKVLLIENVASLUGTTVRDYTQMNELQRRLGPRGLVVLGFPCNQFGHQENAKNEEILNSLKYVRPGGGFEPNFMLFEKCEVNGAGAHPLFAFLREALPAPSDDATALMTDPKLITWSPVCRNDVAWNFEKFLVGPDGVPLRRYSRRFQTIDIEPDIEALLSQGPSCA

Assay [3] addresses Phospholipid hydroperoxide glutathione peroxidase GPX4 (Homo sapiens) (UniProt P36969). Briefly: Primary qHTS Assay for Inhibitors of Recombinant Selenoprotein Glutathione Peroxidase 4 (GPX4) (AID 1845192). Further: nearly all actives have a fitted effect of over 65% in size. Further: potency means the concentration at half of the fitted maximal effect. On activity change, negative = inhibition: on the % scale 0 is the no-effect control and ±100 the full control effect. The conditions noted are these: outcome: dose series up to 50 µM unless noted. Summed up:
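GR-coupled assay: recombinant GPX4 preincubated 30 min with compound at room temperature; final 200 nM GPX4, 1 mM GSH, 0.5 mM cumene hydroperoxide, 0.5 mM NADPH, 100 nM GR, 0.01% BSA, pH 7.5 Tris. NADPH fluorescence (340/450 nm) read at 0 and 15 min.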

Assay [4] in a line: qHTS drug screen for cell cycle checkpoint inhibitors in PARPi-resistant BRCA-mutant ovarian cancer cell lines. (AID 1963452; calls by dose curve; further: potency means the concentration at half of the fitted maximal effect). The settings on record: PEO1/OlaR viability, CellTiter-Glo luminescence, 96 h; for Z-AUC: stronger effect = lower value. Summed up: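 PEO1, PEO4 and PEO1/OlaR ovarian cancer cells, 600 per well, exposed 96 h at 37C to a dilution series. Viability read by CellTiter-Glo luminescence, normalized to DMSO and empty wells; activity summarized as Z-AUC.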

A short description of assay [5]: Primary qHTS for inhibitors of nuclear receptor binding SET domain protein 2 (NSD2) in an isogenic RCH-ACV NSD2 p.E1099K mutant (9B) (AID 1645876). Further: nearly all actives have a fitted effect of over 70% in size. Further: potency means the concentration at half of the fitted maximal effect.
Assay [6] can be described thus: Primary qHTS for inhibitors of nuclear receptor binding SET domain protein 2 (NSD2) in an RCH-ACV wild type WT cells (2C) (AID 1645877). Further: nearly all actives have a fitted effect of over 70% in size. Further: potency means the concentration at half of the fitted maximal effect.
Assay [7] can be described thus: qHTS assay to identify inhibitors of the type 1 interferon - major histocompatibility complex class I in skeletal muscle: Counter screen cell viability and HiBit confirmation (AID 1347412). Further: potency means the concentration at half of the fitted maximal effect. On activity change, negative = inhibition: on the % scale 0 is the no-effect control and ±100 the full control effect. On all read-outs here: nearly all actives have a fitted effect of over 60% in size. The settings on record: iHSKM muscle cells + IFN-b, HiBiT or CellTiter-Glo, 24 h; for activity change, negative = inhibition: at 45.9 µM (top of the series). In outline: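 Myoblasts (C25cl48, HLA-B HiBiT) seeded in medium without dexamethasone, IFN-b 4 ng/ml added except unstimulated columns; 1 hr later compounds pinned (12-pt 1:3, top 46 uM final). Incubated 24 hrs, lysed 10 min, luminescence measured.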

[8] abbreviates: measured here: PEO1 parental Z-AUC.

Several values for one entry are separate records, joined by “and”; a condition that tells them apart may be missing. Equal entries are not always repeated. Inconclusive results are not listed. Activity calls are given as the source filed them. Unless noted, the call rests on the fitted dose curve; in most records, active means well fitted curve in the direction sought with a large enough effect; inconclusive means small, poorly fitted or top-dose-only effect, or another doubt; inactive means no such curve, though single readings can be large; an effect the other way counts as inactive or inconclusive.

Sequence of Phospholipid hydroperoxide glutathione peroxidase GPX4 (Homo sapiens) (P36969 whole entry, looked up): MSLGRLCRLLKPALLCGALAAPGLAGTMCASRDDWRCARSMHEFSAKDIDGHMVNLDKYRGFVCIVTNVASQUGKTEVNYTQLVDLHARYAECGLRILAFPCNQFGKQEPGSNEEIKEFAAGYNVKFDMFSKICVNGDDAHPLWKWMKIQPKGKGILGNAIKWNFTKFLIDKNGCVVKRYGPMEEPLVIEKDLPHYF

As for `NS(=O)(=O)c1ccc(NC(=S)N2CCN(C/C=C/c3ccccc3)CC2)cc1`, the Potency result in assay [1], in assay [2] and in assay [3] was “inactive” each time. For the same compound, the Z-AUC in assay [4] was 0.177 (inactive); in assay [4] (setting [8]), -0.364; in assay [4] (measured here: PEO4 Z-AUC), -0.0827.

Turning to `C=C1/C(=C\C=C2/CCC[C@]3(C)[C@@H]([C@H](C)CCCC(C)(C)O)CC[C@@H]23)C[C@@H](O)C[C@@H]1O`, the Potency in assay [5] was 20.9 µM (active) and 18.6 µM (active); in assay [6], 16600 nM (active). Also, the Potency result in assay [2] and in assay [3] was “inactive” in each case. For the same compound, the Z-AUC in assay [4] was 0.612 (inactive) and 1.13 (inactive); in assay [4] (setting [8]), 0.475 and 0.837; in assay [4] (measured here: PEO4 Z-AUC), 0.77 and 1.19. Also, the activity change, negative = inhibition is -12.1% (inactive) in assay [7] (HiBiT) and -5.56% (inactive) in assay [7] (Viability).

`CC(C)n1c(/C=C/[C@H](O)C[C@H](O)CC(=O)O)c(-c2ccc(F)cc2)c2ccccc21`: the Potency result in assay [1], in assay [2] and in assay [3] was “inactive” each time. Also, the Z-AUC in assay [4] was 1.2 (inactive); in assay [4] (setting [8]), 1.21; in assay [4] (measured here: PEO4 Z-AUC), 1.13.

`CC[C@@H](C)[C@H]1O[C@]2(CC[C@@H]1C)C[C@@H]1C[C@@H](C/C=C(\C)[C@@H](O[C@@H]3C[C@H](OC)[C@H](O[C@H]4C[C@H](OC)[C@@H](O)[C@H](C)O4)[C@H](C)O3)[C@@H](C)/C=C/C=C3\CO[C@@H]4[C@@H](O)C(C)=C[C@@H](C(=O)O1)[C@]34O)O2`: the Potency is 27900 nM (active) in assay [7] (HiBiT) and 31300 nM (active) in assay [7] (Viability).

With `CC[C@H]1CN2CCc3cc(OC)c(OC)cc3C2C[C@@H]1CC1NCCc2cc(OC)c(OC)cc21` (stereo not given in full), the Potency in assay [7] (HiBiT) was 279 nM (active).

Regarding `CCOCOC[C@H](C[C@H](C)C(=O)NO)NC(=O)c1ccc(Oc2ccccc2)cc1`, the Potency entry in assay [1] and in assay [2] was “inactive” in each case. For the same compound, the values for the Z-AUC in assay [4], in assay [4] (setting [8]) and in assay [4] (measured here: PEO4 Z-AUC) were 0.6 (inactive), 0.894 and 1.19, respectively.

Consider `N#C/C(=C1/Nc2ccccc2S1)c1ccnc(OCc2ccc(CN3CCOCC3)cc2)n1`, for which the Potency entry in assay [1] and in assay [2] was “inactive” each time. Moreover, the Z-AUC in assay [4] is 0.822 (inactive); in assay [4] (setting [8]) it was 0.219; in assay [4] (measured here: PEO4 Z-AUC), -0.057.

Turning to `C[C@@H]1Cc2c([nH]c3ccccc23)[C@@H](c2c(F)cc(/C=C/C(=O)O)cc2F)N1CC(C)(C)F`, the Potency entry in assay [1] and in assay [2] was “inactive” throughout. The Z-AUC in assay [4] is -0.309 (inactive); in assay [4] (setting [8]) it was -0.682; in assay [4] (measured here: PEO4 Z-AUC), -0.807.

As to `COc1cc(=C2C=c3ccccc3=N2)[nH]/c1=C/c1[nH]c(C)cc1C`, the Potency result in assay [5], in assay [6] and in assay [2] was “inactive” each time. The Z-AUC in assay [4] is 0.716 (inactive); in assay [4] (setting [8]), 0.368; in assay [4] (measured here: PEO4 Z-AUC) it was 1.02. Moreover, in assay [7] (HiBiT), the activity change, negative = inhibition is -23.6% (inactive). Also, the Potency in assay [7] (Viability) was 1250 nM (active).

For `Cc1cc(O)c(-c2ccc([C@@H](C)CN)cc2)c2c1[nH]c(=O)c1sccc12`, the Potency entry in assay [5], in assay [6] and in assay [2] was “inactive” throughout. Also, the Z-AUC in assay [4] was -2.55 (inactive); in assay [4] (setting [8]), -2.78; in assay [4] (measured here: PEO4 Z-AUC) it was -2.98. In addition, the Potency in assay [7] (HiBiT) is 39.4 nM (active). In addition, the activity change, negative = inhibition in assay [7] (Viability) was -14.1% (inactive).

Take `Nc1cccc2c1CN([C@H]1CCC(=O)NC1=O)C2=O`: the Potency entry in assay [1] and in assay [2] was “inactive” each time. Moreover, the Z-AUC in assay [4] is 0.0993 (inactive); in assay [4] (setting [8]), 0.928; in assay [4] (measured here: PEO4 Z-AUC), 1.07.

Regarding `CN1C(=O)N(c2cc(Cl)cc(Cl)c2)C(=O)[C@]12CN(Cc1cc(C(=O)O)cs1)C[C@H]2c1ccc(C#N)cc1`, the Potency entry in assay [1] and in assay [2] was “inactive” each time. Also, the results for the Z-AUC in assay [4], in assay [4] (setting [8]) and in assay [4] (measured here: PEO4 Z-AUC) were 0.948 (inactive), 1.08 and 0.897, respectively.

On to `OCCOc1ccc(/C(=C(/CCCl)c2ccccc2)c2ccccc2)cc1`, for which the Potency entry in assay [1], in assay [2] and in assay [3] was “inactive” each time. For the same compound, the Z-AUC in assay [4] was -0.111 (inactive); in assay [4] (setting [8]) it was 0.225; in assay [4] (measured here: PEO4 Z-AUC), 0.557.

Regarding `CCC(=C/[C@H](C)C/C=C/C(C)=C/[C@@H](C)C(=O)[C@@H](C)[C@H](O)[C@@H](C)C/C(C)=C/C(=O)O)/C=C/[C@@H]1OC(=O)C=C[C@@H]1C`, the Potency in assay [5] was 4.2 nM (active); in assay [6] it was 4.2 nM (active); in assay [3], 10100 nM (active); in assay [4], 6920 nM (active); in assay [7] (HiBiT) it was 3.1 nM (active). Also, the Potency entry in assay [2] is “inactive”. The Z-AUC in assay [4] (setting [8]) is -4.05; in assay [4] (measured here: PEO4 Z-AUC), -3.51. In assay [7] (Viability), the activity change, negative = inhibition is -3.47% (inactive).

For the origin of these results see PubChem BioAssay (NCATS).
